An excerpt weighted towards active compounds, which were near 2.3% of everything screened.
SENP8 block-1 = inhibitors of human SENP8 protease. Q96LD8. purified SENP8, Z-RLRGG-aminoluciferin cleavage, luminescence. inhibition, % at 10 µM. 1.2% of 330,000 active; in the data active means inhibition above about 50%
HSP90 refold inh = inhibitors of HSP90 luciferase refolding in rabbit reticulocyte lysate; luciferase refolding luminescence, 3 h; inhibition, % at 5.6 µM; 0.91% of 290,000 active;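 active means inhibition above the screen-wide mean plus 3 SD, computed separately per campaign, cut at about 16% in these data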;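 further: 0% = DMSO wells and 100% = 60 µM geldanamycin wells; inhibitors lower the luminescence because luciferase stays unfolded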
SENP7 block = SENP7 protease inhibition; Q9BQF6; inhibition, % at 5 µM; recombinant SENP7, Z-RLRGG-aminoluciferin luminescence, 40 min; 1.5% of 330,000 active;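 active means inhibition above about 50% at the single test dose, limit read from the data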;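 further: plate controls were DMSO with enzyme for no effect and no enzyme buffer wells for full effect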
SENP8 block-2 = blocks human SENP8 cleavage of Nedd8 substrate; Q96LD8; recombinant SENP8, Nedd8 substrate fluorescence; inhibition, % at 20 µM; 0.64% of 360,000 active; AID 602440; in the data active means inhibition mostly above about 40%, no sharp cut-off; inactive means mostly below about 27%
SENP6 inh = SENP6 protease inhibition; Recombinant SENP6 catalytic domain, aminoluciferin luminescence; inhibition, % at 10 µM; 1.8% of 330,000 active; AID 2599;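 active means inhibition above about 50% at the single tested dose, limit read from the data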;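 further: plate controls were DMSO wells with enzyme for no effect and DMSO wells lacking enzyme for full effect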
Target sequence (Q9GZR1 628-1112 limits assumed): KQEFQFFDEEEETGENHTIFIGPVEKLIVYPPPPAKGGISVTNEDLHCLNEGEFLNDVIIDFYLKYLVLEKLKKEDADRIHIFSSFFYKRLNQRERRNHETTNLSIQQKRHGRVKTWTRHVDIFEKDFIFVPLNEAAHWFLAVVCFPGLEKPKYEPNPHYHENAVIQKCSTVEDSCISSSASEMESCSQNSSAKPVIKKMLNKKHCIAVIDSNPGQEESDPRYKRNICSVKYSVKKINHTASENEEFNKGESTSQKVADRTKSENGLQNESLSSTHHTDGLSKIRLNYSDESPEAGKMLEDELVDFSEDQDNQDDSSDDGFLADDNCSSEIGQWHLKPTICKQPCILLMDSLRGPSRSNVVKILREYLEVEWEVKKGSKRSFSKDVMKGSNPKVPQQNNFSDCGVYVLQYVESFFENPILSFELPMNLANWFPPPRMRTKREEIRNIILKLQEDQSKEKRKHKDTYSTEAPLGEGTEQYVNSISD
LGR2 inh = inhibitors of bursicon-induced Drosophila LGR2 receptor cAMP signaling; inhibition, % at 9.99 µM; 0.35% of 380,000 active; AID 720647; HEK293 LGR2, CRE-luciferase, bursicon-stimulated, 4 h;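 active means drop in luminescence signal, shown as inhibition above about 50% in the replicate tests, limit read from the data, passing the limit was not always enough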;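 further: agonist challenge used bursicon conditioned medium at about half maximal strength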
SENP8 conf = human SENP8 inhibition, confirmed. shares compounds with SENP7 block. Recombinant SENP8, Z-RLRGG-aminoluciferin luminescence, 60 min. inhibition, % at 12.5 µM. 40% of 6,200 active;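 active means mean inhibition across replicates above about 50%, limit read from the data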
SENP6 conf = human SENP6 inhibition, confirmed; inhibition, % at 12.5 µM; recombinant SENP6, Z-RLRGG-aminoluciferin luminescence; 58% of 6,200 active; shares compounds with SENP7 block; AID 488915
SENP7 confirm = confirmation of human SENP7 protease inhibitors; shares compounds with SENP7 block; recombinant SENP7, Z-RLRGG-aminoluciferin luminescence, 40 min; inhibition, % at 12.5 µM; 69% of 6,200 active; AID 488917
Casp3 select = caspase-3 inhibition (SENP selectivity assay). 60% of 6,200 active. shares compounds with SENP7 block. inhibition, % at 12.5 µM. purified caspase-3, Z-DEVD-aminoluciferin luminescence, 60 min;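 active means mean inhibition above about 50%, limit read from the data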;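 further: plate controls were enzyme with DMSO for no effect and wells without caspase-3 for full effect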
Target sequence (P42574 28-227 limits assumed): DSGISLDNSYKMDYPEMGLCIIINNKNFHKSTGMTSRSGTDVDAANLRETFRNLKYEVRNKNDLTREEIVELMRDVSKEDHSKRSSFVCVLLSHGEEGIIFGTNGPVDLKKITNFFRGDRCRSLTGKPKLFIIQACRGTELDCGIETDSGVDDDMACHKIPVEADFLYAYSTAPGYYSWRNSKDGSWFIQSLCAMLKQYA
SENP luc ctr = counter-screen for SENP inhibitors: luminescence interference | Pre-incubated SENP8/Z-RLRGG-aminoluciferin, luciferase luminescence interference | AID 488919 | inhibition, % at 12.5 µM | shares compounds with SENP7 block | 39% of 6,200 active;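 active means mean inhibition above about 50% when retested at one dose, limit read from the data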;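 further: plate controls were DMSO wells with completed reaction for no effect and substrate without enzyme for full effect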
Active calls of the source: *; · = no result shown.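 How the source made its calls, unless noted: active means mean inhibition above about 50% in the one-dose retest (limit read from the data); inactive means the rest.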

SMILES | SENP8 block-1 | HSP90 refold inh | SENP7 block | SENP8 block-2 | SENP6 inh | LGR2 inh | SENP8 conf | SENP6 conf | SENP7 confirm | Casp3 select | SENP luc ctr
O=C(C[C@H]1CC[C@H]2[C@@H](COC[C@@H](O)CN2C(=O)c2ccccc2)O1)N1CCc2ccccc2C1 | · | · | · | · | · | -6.8 | · | · | · | · | ·
COc1ccc(-n2c(C)cc(/C=C3/SC(=S)N(C)C3=O)c2C)cc1 | · | 1.2 | · | 19.2 | · | · | · | · | · | · | ·
COc1cc(NC(C)CCCNC(C)C)c2ncccc2c1OC (stereo not drawn) | · | · | · | 9.0 | · | -6.1 | · | · | · | · | ·
Brc1ccc(/C=N/Nc2ccc3ccccc3n2)cc1 | 62.3* | 5.0 | 58.6* | -104.1 | 78.0* | · | -4.8 | -7.1 | 17.7 | 25.9 | 1.0
COc1ccc(C(=O)O/N=C(\C)c2nccs2)cc1 | 86.8* | -0.5 | 96.8* | 6.2 | 79.3* | · | 73.3* | 95.8* | 100.4* | 96.2* | 42.6
CSc1ccc(N=Nc2c(C)[nH]n(C)c2=O)cc1 | 26.7 | -0.1 | 52.9* | 19.3 | 44.4 | -62.9 | 16.0 | 23.7 | 45.0 | 44.9 | 16.9
C/C(=N/OC(=O)c1c(F)cccc1F)c1nccs1 | 46.5 | 1.7 | 80.3* | 16.7 | 82.8* | 6.1 | 74.5* | 75.3* | 96.6* | 64.6* | 81.6*
Cc1ccsc1C(=O)NNC(=O)c1ccccc1F | 29.0 | · | 58.4* | 0.8 | 41.9 | -46.2 | 26.2 | 26.9 | 75.5* | 83.0* | 55.7*
COc1ccccc1S(=O)(=O)N[C@H]1CC[C@@H](CCn2cc(C3CC3)nn2)O[C@H]1CO | · | · | · | · | · | -8.4 | · | · | · | · | ·
COC(=O)c1c[nH]n2c(=O)c(Cl)c(C)nc12 | 34.5 | 1.4 | 53.6* | -12.8 | 64.0* | 3.5 | 65.5* | 57.1* | 85.5* | 88.0* | 66.1*
CC(=O)Nc1ccc(C(=O)Nc2ccc3c(c2)OCCO3)cc1 | -9.4 | -0.6 | 1.3 | 10.8 | 4.6 | -15.7 | · | · | · | · | ·
CN1C(=O)c2cc(NC(=O)c3cccs3)ccc2OC[C@H]2O[C@H](CC(=O)O)CC[C@@H]21 | · | · | · | · | · | -6.6 | · | · | · | · | ·
CCNC(=O)[C@H]1[C@H](CO)[C@H]2Cn3c(ccc(-c4ccccc4)c3=O)[C@H]2N1Cc1ccccn1 | · | · | · | · | · | 5.0 | · | · | · | · | ·
O=C(NCCOc1ccccc1)c1ncn[nH]1 | 0.7 | -1.9 | 0.0 | 22.8 | 6.2 | · | · | · | · | · | ·
COc1ccc(-c2cc(=Nc3ccc(C(=O)O)cc3)c3cc(C)ccc3o2)cc1 | 78.6* | 2.1 | 89.5* | -445.7 | 65.8* | 52.6* | -3.5 | 81.0* | 93.3* | 83.8* | 63.9*
O=C(O)c1ccc2cc(-c3ccccc3)[nH]c2c1 | 97.5* | · | 99.8* | -454.2 | 95.4* | · | 6.8 | 100.7* | 103.7* | 47.8 | 50.3*
COc1cc(OC)cc(C(=O)Nc2cccc(C(C)=O)c2)c1 | 38.9 | 1.4 | 68.4* | 20.8 | 64.6* | · | 57.5* | 53.3* | 81.5* | 77.9* | 62.8*
CN(C)c1ccc2c(c1)[C@@H]1C[C@@H](CC(=O)O)O[C@@H](CO)[C@@H]1O2 | · | · | · | · | · | 2.3 | · | · | · | · | ·
O=C(C[C@@H]1C=C[C@@H](NC(=O)c2ccncc2)[C@@H](CO)O1)Nc1ccc(-c2ccccc2)cc1 | · | · | · | · | · | 18.3 | · | · | · | · | ·
C/C(=N\Nc1ccc(S(N)(=O)=O)cc1[N+](=O)[O-])c1ccccc1O | -9.8 | -1.8 | -1.4 | 39.3 | -22.1 | 5.0 | · | · | · | · | ·
COc1ccc(-c2ccc(-c3noc(-c4ccccc4C)n3)c(OC)n2)cc1 | 0.4 | 3.2 | 0.7 | -417.3 | -13.9 | 3.4 | · | · | · | · | ·
CCOc1cc2c(C#N)c(N3CCNCC3)nc(N)c2c(N)n1 | 36.6 | 3.2 | 46.8 | -325.6 | 88.3* | · | -8.3 | -4.2 | -7.6 | 1.5 | 1.1
CC(=O)N(C)C[C@H]1Oc2cc(C#CC3CC3)ccc2S(=O)(=O)N([C@H](C)CO)C[C@H]1C | · | · | · | · | · | -7.1 | · | · | · | · | ·
C[C@@H]1CN([C@@H](C)CO)C(=O)Cc2cc(NC(=O)c3ccncc3)ccc2O[C@H]1CN(C)Cc1ccncc1 | · | · | · | · | · | -2.4 | · | · | · | · | ·
COc1cc(SC)ccc1C(=O)Nc1ccc2c(c1)CCC2 | 66.5* | 3.7 | 72.7* | 6.5 | 69.2* | -29.2 | 12.9 | 74.6* | 90.5* | 54.2* | 7.3
SMILES | SENP8 block-1 | HSP90 refold inh | SENP7 block | SENP8 block-2 | SENP6 inh | LGR2 inh | SENP8 conf | SENP6 conf | SENP7 confirm | Casp3 select | SENP luc ctr
CCOC(=O)c1cccc(NC(=O)c2ccc3c(c2)OCO3)c1 | 24.3 | -1.7 | 44.6 | 14.2 | 59.8* | -61.4 | 51.0* | 46.9 | 74.4* | 54.1* | 37.8
COc1cccc(-c2nc(-c3ccncc3)no2)c1 | 69.7* | 1.1 | 80.3* | 0.6 | 77.5* | -20.8 | 72.9* | 77.8* | 94.2* | 86.4* | 61.4*
Cc1ccc(NC(=O)c2cc3ccccc3o2)nc1 | 40.2 | · | 64.8* | -67.4 | 63.3* | -31.5 | 57.7* | 57.8* | 87.2* | 73.7* | 66.8*
COc1ccc(-c2ncn(CCC#N)c2[N+](=O)[O-])cc1 | -3.1 | -0.4 | -1.7 | 5.6 | 3.2 | -54.7 | · | · | · | · | ·
O=C(CNc1ccc2ccccc2c1)N/N=C/c1ccc(C(=O)O)cc1 | 2.7 | 0.0 | -0.5 | -203.2 | -9.8 | -13.6 | · | · | · | · | ·
COc1ccc2nc(NC(=O)c3cccnc3SC)sc2c1 | 70.6* | -3.9 | 85.0* | -287.0 | 92.9* | · | 77.8* | 76.7* | 93.4* | 71.6* | 46.2
COc1ccc2[nH]c(-c3ccccc3)cc2c1 | 86.4* | 6.3 | 89.6* | -307.0 | 91.9* | -144.1 | 12.6 | 89.3* | 99.3* | 61.2* | 27.1
CC(C)c1ccc2oc3nc(N)c(C(=O)O)cc3c(=O)c2c1 | 96.2* | 3.6 | 101.2* | · | 97.0* | · | 98.3* | 99.0* | 101.7* | 97.1* | 91.3*
O=C(C[C@@H]1CC[C@@H]2[C@H](COC[C@@H](O)CN2CCC(F)(F)F)O1)N1CCC(Cc2ccccc2)CC1 | · | · | · | · | · | 24.4 | · | · | · | · | ·
CCCCNC(=S)N/N=C/c1cccc(OCC)c1O | 8.5 | -4.2 | 1.6 | -423.6 | 10.9 | -33.2 | · | · | · | · | ·
C[C@@H]1CN([C@@H](C)CO)C(=O)c2cc(NS(C)(=O)=O)ccc2O[C@H]1CN(C)Cc1ccc2c(c1)OCO2 | · | · | · | · | · | -9.1 | · | · | · | · | ·
CSc1ccccc1NC(=O)Nc1ccc(F)c(Cl)c1 | 67.8* | -3.3 | 86.6* | 13.4 | 76.9* | -29.1 | 1.0 | 75.5* | 96.5* | 68.4* | 71.8*
